This excerpt belongs to a sample that is enriched for hits.
CapD inh: inhibitors of Bacillus anthracis CapD enzyme. purified CapD enzyme, fluorescence intensity read-out; active compounds read low. z-score (concentration not given with the values). 140,000 compounds, 0.23% hits. AID 492967; in the data active = z-score mostly below about -2.9, no sharp cut-off; inactive = mostly above about -1.9
* hit, by the source's call; i = inactive.

SMILES	CapD inh
COc1ccc(N(C(=O)c2ccccc2)S(=O)(=O)c2ccc(Cl)cc2)cc1	0.455
COC(=O)c1nnn(CC(=O)N(c2ccccc2)c2ccccc2)c1C(=O)OC	0.015
CC1Cc2ccccc2N1S(=O)(=O)c1ccccc1 (centres undefined)	-0.785
CCSc1nnc(Cc2cc(=O)[nH]c(=O)[nH]2)n1-c1cccc(C)c1	-0.18
Cn1c(C(=O)O)c(CNCc2cccnc2)c2ccccc21	7.02
O=C1CC(=O)c2c1cccc2[N+](=O)[O-]	-2.21
COc1ccc(N2C(=O)CCC(C(=O)N3CCCCC3)C2c2ccc(OC)c(OC)c2)cc1 (centres undefined)	-0.575
O=C1c2ccccc2CC(=O)c2sccc21	-6.75*
COC(Cc1nnc(SCc2ccccc2)n1-c1ccc(Cl)cc1)OC	-0.115
CCC1(C)Cc2ccccc2C(c2c(C)[nH]n(-c3ccccc3)c2=O)=N1 (centres undefined)	-0.25
CC1Cc2ccccc2N1C(=O)c1cc(S(=O)(=O)N2CCCC2)cn1C (centres undefined)	-0.545
O=C(CCCC(=O)c1ccccc1)Nc1nc2ccc(Br)cc2s1	0.175
CC(=O)Nc1ccc([N+](=O)[O-])cc1	-1.65
COc1ccc(/C=C/C(=O)NCCCN2CCCC2)cc1	-0.305
COC(CNC(=O)c1ccc(/C=C2\Sc3ccccc3N(Cc3ccc(F)cc3)C2=O)cc1)OC	-8.54*
Cc1ccc(S(=O)(=O)c2nc(Nc3nccs3)sc2Cl)cc1	-5.1*
CN(C)c1ccc(N/C=C/C(=O)c2ccco2)cc1	-2.41
CCC1CCCCN1C(=O)CSc1ccc(Cl)cc1 (centres undefined)	-0.29
CC(=O)n1c(N)nc2ccccc21	-0.485
CCC(=O)Oc1ccc(C2CC(=O)c3c(ccc4ccccc34)N2)cc1OC (centres undefined)	8.27
CN(c1cccc(NS(C)(=O)=O)c1)S(C)(=O)=O	-0.445
COc1ccc(C2CCCCC2)cc1	0.46
NC(=O)CSc1nnc(Cc2cc(=O)[nH]c(=O)[nH]2)n1-c1ccccc1	-5.03*
NC(=O)c1ccccc1NC(=O)Nc1ccccc1	3.7
O=S(=O)(Nc1ccc2c(c1)OCCO2)c1cccs1	-0.28
SMILES	CapD inh
CCOC(=O)/C(C#N)=C/Nc1cc(C)no1	-4.16*
NC(=O)c1ccc2ccccc2c1	7.43
COc1ccc(CC(=O)Nc2ccc(S(N)(=O)=O)cc2)cc1OC	0.085
CC(=O)Nc1nc(CC(C)C)cc2c1c(=O)oc1ccccc12	0.475
CC1=NN(c2ccc(C(=O)O)cc2)C(=O)C1	-0.03
COc1cccc(/C=C2/CC(C(C)(C)C)C/C(=C\c3cccc(OC)c3OC)C2=O)c1OC (centres undefined)	-9.16*
COC(=O)/C(C#N)=C/c1ccccc1C	-4.28*
COc1ccc(-c2noc(NC3CCCc4ccccc43)n2)cc1 (centres undefined)	0.22
N/C(Cc1nc(-c2ccc(Cl)cc2)cs1)=N\O	-1.62
CN1CCC(=C2c3ccccc3CC(=O)c3sccc32)CC1	-0.295
O=S(=O)(NCC1CCCO1)c1ccc2oc3ccc(S(=O)(=O)NCC4CCCO4)cc3c2c1 (centres undefined)	0.35
CCc1cc2c(=O)c(-c3cnn(-c4ccccc4)c3)c(C)oc2cc1O	0.425
O=c1[nH]c(=S)c2c(n1N1CCOCC1)CCC2	-4.99*
CCCCn1c(=O)c(C(=O)Nc2ccc(C)cc2Br)c(O)c2ccccc21	-0.26
